According to PubChem BioAssay (NCI):
About 79,000 compounds went through this panel and 15% of them were active in at least one assay; those are over-represented in the sample as a whole. The source made the active and inactive calls. No stated cut-off is given here; in the data, active means growth inhibition above about 70%; inactive means the rest.

What was measured:
[1] = NCI Yeast Anticancer Drug Screen. Data for the rad52 strain (AID 147);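 further: 0% = growth of vehicle-treated control cultures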; settings: S. cerevisiae rad52 mutant growth inhibition, active compounds read high
Procedure, shortened: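 Yeast strain carrying a DNA damage repair alteration was exposed to test compounds. Growth inhibition was measured relative to vehicle-treated controls.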

[2] = NCI Yeast Anticancer Drug Screen. Data for the wt1 strain (AID 149);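 further: 0% = growth of vehicle-treated wt1 cultures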; settings: S. cerevisiae wt1 strain (SPY 50644) growth inhibition, active compounds read high
Procedure, shortened: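 wt1 strain grown with compound or vehicle; inhibition taken from the growth difference.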

[3] = NCI Yeast Anticancer Drug Screen. Data for the mgt1 strain (AID 153); settings: S. cerevisiae mgt1 mutant growth inhibition, active compounds read high
Procedure, shortened: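 Yeast mgt1 strain (DNA repair/cell-cycle alteration panel) exposed to compounds; growth inhibition measured relative to vehicle-treated controls.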

[4] = NCI Yeast Anticancer Drug Screen. Data for the rad50 strain (AID 155);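 further: 0% = growth of vehicle-only cultures of the same strain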; settings: S. cerevisiae rad50 strain growth inhibition, active compounds read high
Procedure, shortened: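 DNA repair mutant yeast, compound exposure, growth read-out; inhibition is taken relative to vehicle.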

[5] = NCI Yeast Anticancer Drug Screen. Data for the mec2-1 strain (AID 157); settings: S. cerevisiae mec2-1 strain, active compounds read high
Procedure, shortened: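 mec2-1 yeast strain, carrying an alteration in DNA damage repair or cell cycle control, was exposed to compounds; growth inhibition was measured relative to vehicle-treated controls.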

[6] = NCI Yeast Anticancer Drug Screen. Data for the sgs1 mgt1 strain (AID 161);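 further: 0% = growth of cultures given vehicle only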; settings: S. cerevisiae sgs1 mgt1 strain, active compounds read high
Procedure, shortened: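 This yeast growth screen uses a strain with defined DNA-repair lesions; compound-treated growth is compared with vehicle-treated growth.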

[7] = NCI Yeast Anticancer Drug Screen. Data for the CLN2oe strain (AID 163);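 further: 0% = growth of vehicle-only control cultures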; settings: S. cerevisiae CLN2oe strain, active compounds read high
Procedure, shortened: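 Yeast cells carrying a defined cell-cycle control alteration were exposed to test compounds. Growth inhibition was scored against vehicle-treated control cultures.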

[8] = NCI Yeast Anticancer Drug Screen. Data for the cln2 rad14 strain (AID 165);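 further: 0% = growth equal to vehicle treated cultures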; settings: S. cerevisiae cln2 rad14 strain, active compounds read high
Procedure, shortened: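 Yeast carrying cln2 and rad14 alterations (cell cycle control and DNA damage repair) were exposed to compounds. Growth inhibition was measured against vehicle-treated controls.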

[9] = NCI Yeast Anticancer Drug Screen. Data for the bub3 strain (AID 167); settings: S. cerevisiae bub3 mutant strain, active compounds read high
Procedure, shortened: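 In this screen, a yeast mutant lacking normal mitotic checkpoint function is challenged with compound. Relative growth versus vehicle gives the inhibition value.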

[10] = NCI Yeast Anticancer Drug Screen. Data for the wt2 strain (AID 169);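 further: 0% = growth of vehicle-treated yeast cultures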; settings: S. cerevisiae wt2 strain growth inhibition, active compounds read high
Procedure, shortened: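 Yeast cells were exposed to test compounds, and growth inhibition was measured relative to vehicle-treated controls.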

[11] = NCI Yeast Anticancer Drug Screen. Data for the sgs1 strain (AID 173);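 further: 0% = growth of vehicle-only control cultures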; settings: S. cerevisiae sgs1 mutant, active compounds read high
Procedure, shortened: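 Yeast mutant strains carrying defined defects in DNA damage repair or cell cycle control were exposed to test compounds. Growth inhibition was scored against vehicle-treated controls.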

[12] = NCI Yeast Anticancer Drug Screen. Data for the mlh1 rad18 strain (AID 175); settings: S. cerevisiae mlh1 rad18 strain growth inhibition, active compounds read high
Procedure, shortened: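 Growth inhibition of the yeast strain was measured after compound exposure and expressed relative to vehicle-treated controls. The strain carries defined defects in DNA damage repair.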

[13] = NCI Yeast Anticancer Drug Screen. Data for the rad18 strain (AID 177); settings: S. cerevisiae rad18 mutant growth inhibition, active compounds read high
Procedure, shortened: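 Yeast carrying a defined DNA damage repair alteration were exposed to compounds. Growth inhibition was expressed relative to vehicle-treated controls.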

[14] = NCI Yeast Anticancer Drug Screen. Data for the rad50EPP+ strain (AID 151);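 further: 0% = growth of vehicle-treated control cultures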; settings: S. cerevisiae rad50 mutant strain, active compounds read high
Procedure, shortened: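 Yeast strain carrying rad50 alteration (rad50EPP+) exposed to compounds; growth inhibition measured relative to vehicle-treated controls.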

[15] = NCI Yeast Anticancer Drug Screen. Data for the rad14 strain (AID 159);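 further: 0% = growth of vehicle-treated control cultures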; settings: S. cerevisiae rad14 strain growth inhibition, active compounds read high
Procedure, shortened: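 DNA repair-defective yeast, compound-exposed; % growth inhibition derived by comparison with vehicle-treated controls.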

[16] = at 5.0 µM (retest, dose inferred, filed as 0.5)
[17] = at 50.0 µM (retest, dose inferred, filed as 5.0)

Measured: growth inhibition

Cc1cc(C)c(S(=O)(=O)c2ccc(Cl)cc2)c(C)c1
active: [6]; at 50.0 µM 77.1% | [9]; at 50.0 µM 80.9%
inactive: [1]; at 1.2 µM -3% | [1]; at 3.7 µM -4% | [1]; at 11.0 µM -2% | [1]; at 33.0 µM 7% | [1]; at 100.0 µM 29% | [2]; at 1.2 µM -5% | [2]; at 3.7 µM -10% | [2]; at 11.0 µM -16% | [2]; at 33.0 µM -14% | [2]; at 100.0 µM -4% | [3]; at 1.2 µM -7% | [3]; at 3.7 µM -8% | [3]; at 11.0 µM -14% | [3]; at 33.0 µM -13% | [3]; at 100.0 µM -3% | [4]; at 1.2 µM 0% | [4]; at 3.7 µM 3% | [4]; [16] -7% | [4]; at 11.0 µM 6% | [4]; at 33.0 µM 8% | [4]; [17] 3% | [4]; at 50.0 µM 62.4% | [4]; at 100.0 µM 49% | [5]; at 1.2 µM -5% | [5]; at 3.7 µM -10% | [5]; [16] -5% | [5]; at 11.0 µM -16% | [5]; at 33.0 µM -16% | [5]; [17] 19% | [5]; at 50.0 µM 48% | [5]; at 100.0 µM 13% | [6]; [16] -3% | [6]; [17] 17% | [7]; at 1.2 µM -8% | [7]; at 3.7 µM -15% | [7]; at 11.0 µM -22% | [7]; at 33.0 µM -13% | [7]; at 100.0 µM -2% | [8]; [16] -9% | [8]; [17] -16% | [8]; at 50.0 µM -10.4% | [9]; at 1.2 µM -3% | [9]; at 3.7 µM 4% | [9]; [16] 5% | [9]; at 11.0 µM 11% | [9]; at 33.0 µM 19% | [9]; [17] 20% | [9]; at 100.0 µM 48% | [10]; at 1.2 µM -5% | [10]; at 3.7 µM -7% | [10]; at 11.0 µM -8% | [10]; at 33.0 µM -6% | [10]; at 100.0 µM 18% | [11]; at 1.2 µM -8% | [11]; at 3.7 µM 0% | [11]; at 11.0 µM 0% | [11]; at 33.0 µM 7% | [11]; at 100.0 µM 46% | [12]; [16] -6% | [12]; [17] 1% | [12]; at 50.0 µM 35.2% | [13]; at 1.2 µM -9% | [13]; at 3.7 µM -10% | [13]; at 11.0 µM -13% | [13]; at 33.0 µM -9% | [13]; at 100.0 µM 16%

Brc1ccc(B2Nc3ccccc3N2)cc1
inactive: [1]; at 1.2 µM 3% | [1]; at 3.7 µM 14% | [1]; at 11.0 µM 29% | [1]; at 33.0 µM 42% | [1]; at 100.0 µM 46% | [14]; at 1.2 µM 10% | [14]; at 3.7 µM 19% | [14]; at 11.0 µM 29% | [14]; at 33.0 µM 34% | [14]; at 100.0 µM 42% | [3]; at 1.2 µM -5% | [3]; at 3.7 µM -2% | [3]; at 11.0 µM 10% | [3]; at 33.0 µM 25% | [3]; at 100.0 µM 5% | [4]; at 1.2 µM 6% | [4]; at 3.7 µM 14% | [4]; [16] 21% | [4]; at 11.0 µM 29% | [4]; at 33.0 µM 44% | [4]; [17] 53% | [4]; at 100.0 µM 54% | [5]; at 1.2 µM 1% | [5]; at 3.7 µM 6% | [5]; [16] 17% | [5]; at 11.0 µM 18% | [5]; at 33.0 µM 31% | [5]; [17] 59% | [5]; at 50.0 µM 56.8% | [5]; at 100.0 µM 46% | [15]; at 1.2 µM 13% | [15]; at 3.7 µM 24% | [15]; at 11.0 µM 37% | [15]; at 33.0 µM 53% | [15]; at 100.0 µM 63% | [6]; [16] 31% | [7]; at 1.2 µM -3% | [7]; at 3.7 µM 5% | [7]; at 11.0 µM 29% | [7]; at 33.0 µM 39% | [7]; at 100.0 µM 43% | [8]; [16] 12% | [8]; [17] 40% | [9]; at 1.2 µM 9% | [9]; at 3.7 µM 19% | [9]; [16] 30% | [9]; at 11.0 µM 15% | [9]; at 33.0 µM 43% | [9]; at 100.0 µM 52% | [10]; at 1.2 µM -4% | [10]; at 3.7 µM -4% | [10]; at 11.0 µM 6% | [10]; at 33.0 µM 17% | [10]; at 100.0 µM 27%
active: [4]; at 50.0 µM 73.8% | [6]; [17] 77% | [6]; at 50.0 µM 82.1% | [8]; at 50.0 µM 71.7% | [9]; [17] 73% | [9]; at 50.0 µM 84.8%
